# Screen size: about 310,000 compounds; about 14,000 (4.5%) showed an effect of 50% or more. The effect is printed as a negative number. Only a selection was taken, and strong results are over-represented in it overall.
# Biological target: human ether-à-go-go-related gene (hERG) potassium channel (human, UniProt Q12809)
# Experiment: primary screen, population patch clamp on CHO cells stably expressing hERG; higher = less effect of the substance
# 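Note: peak tail current of the secondary pulse compared with the same well before compound.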
# human ether-à-go-go-related gene (hERG) potassium channel, sequence (Q12809 whole entry, looked up): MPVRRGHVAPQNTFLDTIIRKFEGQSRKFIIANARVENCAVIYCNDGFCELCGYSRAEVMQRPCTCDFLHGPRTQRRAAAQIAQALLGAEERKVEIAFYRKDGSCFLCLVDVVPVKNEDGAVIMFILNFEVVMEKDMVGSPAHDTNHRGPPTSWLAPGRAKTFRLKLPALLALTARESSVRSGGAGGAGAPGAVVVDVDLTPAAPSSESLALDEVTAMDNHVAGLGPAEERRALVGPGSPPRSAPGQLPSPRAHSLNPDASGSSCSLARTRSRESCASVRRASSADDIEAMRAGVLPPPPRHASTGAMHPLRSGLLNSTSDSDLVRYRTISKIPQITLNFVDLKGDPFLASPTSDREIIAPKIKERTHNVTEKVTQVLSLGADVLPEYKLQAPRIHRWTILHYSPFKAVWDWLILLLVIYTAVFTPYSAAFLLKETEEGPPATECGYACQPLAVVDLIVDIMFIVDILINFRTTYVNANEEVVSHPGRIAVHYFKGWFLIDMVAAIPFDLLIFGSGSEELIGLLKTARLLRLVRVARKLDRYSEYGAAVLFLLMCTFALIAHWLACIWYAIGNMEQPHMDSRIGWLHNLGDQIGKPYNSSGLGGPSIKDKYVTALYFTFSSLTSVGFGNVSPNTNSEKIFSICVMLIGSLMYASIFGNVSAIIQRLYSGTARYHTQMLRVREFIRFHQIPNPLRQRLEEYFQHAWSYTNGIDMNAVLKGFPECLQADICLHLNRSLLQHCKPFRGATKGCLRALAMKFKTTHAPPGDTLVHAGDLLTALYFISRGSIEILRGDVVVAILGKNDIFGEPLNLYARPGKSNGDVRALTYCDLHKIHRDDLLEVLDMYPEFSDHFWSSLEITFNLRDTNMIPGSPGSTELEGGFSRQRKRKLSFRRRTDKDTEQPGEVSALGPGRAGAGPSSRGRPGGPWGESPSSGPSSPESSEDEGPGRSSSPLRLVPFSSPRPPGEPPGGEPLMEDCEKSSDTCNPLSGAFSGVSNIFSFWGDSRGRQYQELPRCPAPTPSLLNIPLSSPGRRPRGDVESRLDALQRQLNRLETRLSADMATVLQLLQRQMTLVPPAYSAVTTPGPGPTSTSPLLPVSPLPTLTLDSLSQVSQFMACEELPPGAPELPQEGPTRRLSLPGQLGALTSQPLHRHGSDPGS
row,SMILES,"hERG current change (%, negative = inhibition) at 10uM [%]"
1,Cc1ccc(Cn2c(=N)c(C(=O)NC3CCCCC3)cc3c(=O)n4ccccc4nc32)cc1,-65.7
2,Cc1ccc(-c2noc(CN3CCN(C(c4ccccc4)c4ccccc4)CC3)n2)cc1,7.84
3,C[C@H](NC(=O)N1C[C@H]2C[C@@H](C1)c1cccc(=O)n1C2)C(=O)Nc1cccc(F)c1,2.4
4,CN(C)c1nc(NCc2ccccc2)nc(N/N=C/c2ccc(Br)cc2)n1,13.3
5,Clc1ccc(SCCOCCN2CCOCC2)cc1.O=C(O)C(=O)O,1.54
6,Cc1ccc(C(=O)NCCc2nnc3ccc(SCC(=O)N4CCCCC4)nn23)cc1,4.02
7,Cc1cc(N2CCN(c3ccccn3)CC2)n2cc(-c3ccccc3)nc2n1,-72.3
8,COc1ccc(N/C(C)=C2/C(=O)C(=O)N(CCO)C2c2ccc(Br)cc2)cc1 (centres unmarked),-49
9,Cc1[nH]c(-c2ccc(F)cc2)cc1C(=O)N1CCN(c2cccc(Cl)c2)CC1,-12
10,CCc1ccccc1NC(=O)CN1CCN(C(=O)C2CCN(C(=O)/C=C/c3ccccc3)CC2)CC1,-72.9
11,O=S(=O)(c1cccc(COc2c(Cl)cccc2Cl)c1)N1CCOCC1,-12
12,Cc1ccccc1CNC(=O)C1CCCN(c2nnc(C)c3c(C)n(-c4ccccc4)nc23)C1 (centres unmarked),-5.38
13,O=C(Nc1nc(-c2ccc(F)cc2)cs1)C1CCN(C(=O)c2ccc(F)cc2)CC1,-54.7
14,Cc1c(C(=O)NCCCN2CCOCC2)sc2nc(-c3ccc(F)cc3)cn12,-60.9
15,Cc1ccc(S(=O)(=O)NNC(=O)c2cccs2)c(C)c1,14.4
16,CCCOC(=O)c1[nH]c2c(c1C)C(=O)CC(c1ccc(OC)c(OC)c1)C2 (centres unmarked),-4.07
17,CN1CCc2c(sc(NC(=O)c3ccco3)c2C(N)=O)C1.Cl,-17
18,COc1ccc(C(=O)N=c2sc3c(C)ccc(OC)c3n2C)cc1OC,7.38
19,N#CC(C#N)=C1C=CC=CN1/C(=C\c1ccco1)C(=O)c1ccc(Br)cc1,-46.5
20,CCn1c(SCC(=O)c2ccc(Cl)cc2)nnc1-c1cccs1,-10.8
21,Cc1ccc(S(=O)(=O)N2CCN(c3ccccc3)CC2)cc1C,6.82

row,SMILES,"hERG current change (%, negative = inhibition) at 10uM [%]"
1,COC(=O)c1cc(Nc2cc(C)c3ccc(O)cc3n2)cc(C(=O)OC)c1,6.58
2,Cc1cc(C)n(-c2cc(N3CCN(C(=O)c4ccccc4C)CC3)ccc2[N+](=O)[O-])n1,-52.7
3,Cc1ccc([N+](=O)[O-])cc1Nc1nc(N2CCOCC2)nc(N2CCOCC2)n1,-13.5
4,N#Cc1cccc(CN2CCC(=O)N([C@H](CO)c3ccccc3)CC2)c1,-4.9
5,O=C(CSc1ccc(Cl)cc1)N1CCCC1,16.6
6,CC1(C)CC(O)CC(C)(C)N1CC(O)COCc1ccccc1 (centres unmarked),11.7
7,CC1=C/C(=N\NC(=O)c2ccccc2)CC1,-53.1
8,CC1(C)OCC(COC(=O)Nc2cccnc2)([N+](=O)[O-])CO1,23.8
9,CCN(Cc1nc2ccccc2c(=O)[nH]1)Cc1cc(=O)oc2cc(C)c(C)cc12,-41.4
10,CCc1nnc(NC(=O)c2cc([N+](=O)[O-])ccc2N2CCOCC2)s1,-15
11,COc1ccc(C(=O)NNC(=O)CCn2nnc(-c3ccc(Cl)cc3)n2)cc1OC,19
12,CCCCN(C)CCNC(=O)c1cc(-c2cccnc2)nc2ccc(S(=O)(=O)N3CCC(C)CC3)cc12,-35.5
13,Cn1c(=O)cc(SCC(=O)NCc2ccc(F)cc2)c2ccccc21,-17.4
14,Cc1ccccc1CC1CCN(CCCNC(=O)Nc2ccccc2)CC1,-68.5
15,COc1ccc(CN2CCN(C3CCC3)CC2CCO)cc1C (centres unmarked),8.14
16,Cc1cc(O)c(/C=N/Nc2cccc(Cl)c2)c(=O)o1,1.55
17,Cl.Clc1ccc2nc3c(c(-c4ccccc4)c2c1)CNCC3,-37.3
18,CC1CCc2sc(C(=O)NCC(c3ccco3)N3CCCCC3)cc2C1 (centres unmarked),-30.8
19,CCCC(C)NC(=O)COC(=O)c1ccc2c(c1)C(=O)N(Cc1ccco1)C2=O (centres unmarked),15.8
20,CCOc1ccc(CCNC(=O)CSCc2ccc(C)cc2)cc1OCC,-2.33

# — PMC4336329 (PLoS ONE, 2015)
